Y pestis TopoI: Y. pestis Topo-I inhibition via cleavage products; Y. pestis Topo-I cleavage product accumulation, plate reader; activity, % at 10 µM; 360,000 tested, 0.064% active; in the data active = activity above about 50%, passing the limit was not always enough; inconclusive = no clear call, values can overlap the other calls
BJeLR lethal: kills HRASV12-expressing BJeLR cells. inhibition, % (concentration not given with the values). AID 1554. BJeLR (HRASV12) viability, CellTiter-Glo ATP luminescence, 48 h. 300,000 tested, 0.17% active; in the data active = inhibition above about 50%; inconclusive = no clear call, values can overlap the other calls
RecA splice inh: inhibitors of M. tuberculosis RecA intein splicing | AID 2221 | 290,000 tested, 0.75% active | cell-free RecA intein splicing, fluorescence | P9WHJ3 | inhibition, % (no concentration beside the values); in the data active = inhibition above about 30%; inconclusive = no clear call, values can overlap the other calls;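 note: 0% = vehicle wells and 100% = reference inhibitor control wells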
Target sequence (P9WHJ3 whole entry, looked up, canonical isoform): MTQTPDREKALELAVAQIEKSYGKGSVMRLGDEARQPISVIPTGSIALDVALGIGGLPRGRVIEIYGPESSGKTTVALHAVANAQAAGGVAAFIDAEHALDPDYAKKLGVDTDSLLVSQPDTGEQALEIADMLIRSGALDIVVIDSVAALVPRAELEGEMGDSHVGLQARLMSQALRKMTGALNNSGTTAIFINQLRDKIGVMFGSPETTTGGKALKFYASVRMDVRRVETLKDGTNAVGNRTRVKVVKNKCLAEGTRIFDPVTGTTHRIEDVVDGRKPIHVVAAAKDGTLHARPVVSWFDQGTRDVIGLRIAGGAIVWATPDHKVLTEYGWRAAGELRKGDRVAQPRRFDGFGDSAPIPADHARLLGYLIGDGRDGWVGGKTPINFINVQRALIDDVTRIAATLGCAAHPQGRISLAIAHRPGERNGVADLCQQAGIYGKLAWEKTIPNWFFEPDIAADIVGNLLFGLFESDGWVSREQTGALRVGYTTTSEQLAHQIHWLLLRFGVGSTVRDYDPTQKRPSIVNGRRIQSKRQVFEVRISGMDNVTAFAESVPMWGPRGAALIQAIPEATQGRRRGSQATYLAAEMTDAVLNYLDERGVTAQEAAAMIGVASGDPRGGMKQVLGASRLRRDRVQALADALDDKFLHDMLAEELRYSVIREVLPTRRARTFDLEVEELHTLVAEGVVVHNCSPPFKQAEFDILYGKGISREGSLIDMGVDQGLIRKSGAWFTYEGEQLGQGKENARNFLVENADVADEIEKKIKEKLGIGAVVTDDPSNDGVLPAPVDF
Mtb bLac sens: beta-lactam sensitization of Mtb H37Rv; inhibition, % at 25 µM; 330,000 tested, 0.27% active; M. tuberculosis H37Rv growth with meropenem, percent inhibition; AID 434955; call rule not given here;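 note: growth measured after seven days incubation then overnight dye step; 0% = bacteria only wells and 100% = bacteria with antibiotic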
CCHF vOTU inh-1: CCHFV vOTU protease inhibition; Pep-AMC fluorescence; inhibition, % at 11.5 µM; 370,000 tested, 0.55% active; note: 0% = vehicle wells with enzyme and 100% = no enzyme wells
BioA inh: inhibitors of Mycobacterium tuberculosis BioA enzyme. purified M. tuberculosis BioA enzyme, plate reader. inhibition, % at 9.99 µM. 360,000 tested, 0.096% active. AID 602481; in the data active = inhibition above about 40%; inconclusive = no clear call, values can overlap the other calls
GFP chromo cs: counter-screen: blocks GFP chromophore formation; shares compounds with RecA splice inh; cell-free GFP chromophore formation, fluorescence; EC50, µM; 2,100 tested, 83% active; AID 434968; call rule not given here
CCHF vOTU inh-2: CCHFV vOTU protease inhibition, confirmation; Recombinant CCHFV vOTU, Pep-AMC fluorescence; inhibition, % at 11.5 µM; shares compounds with CCHF vOTU inh-1; 1,900 tested, 17% active
Numbers without * were called inactive; ? = inconclusive; nt = not tested or not shown. Shown are actives, neighbours in structure and some others; about 1.1% of the full set was active somewhere. Cut-off read from the data, not from the text of the source, unless noted: active = inhibition above about 30%; inactive = the rest.

SMILES | Y pestis TopoI | BJeLR lethal | RecA splice inh | Mtb bLac sens | CCHF vOTU inh-1 | BioA inh | GFP chromo cs | others
O=C1C(=O)c2ccccc2-c2ccccc21 | -2.9 | 99.6* | 53.5* | 99.9 | 113.9* | 0.3 | 6.94* | CCHF vOTU inh-2=96.2*
CCN(CC)CCOc1ccc(/C(=C(\Cl)c2ccccc2)c2ccccc2)cc1 | 0.9 | -3.5 | 35.5* | 99.1 | 10.1 | 0.0 | 17.8*
CC(C)(C)[S@@](=O)N1Cc2cc(C(=O)NCc3ccccc3F)nc(-c3cccc(-c4cccnc4)c3)c2[C@H]1CCO | nt | nt | nt | nt | nt | 7.8 | nt
COC(=O)COc1c(Cl)cc(C(c2c(C)[nH][nH]c2=O)c2c(C)[nH][nH]c2=O)cc1OC | 5.9 | 4.3 | 95.7* | 0.1 | 11.7 | -0.9 | 0.577*
Cc1ccc(C)c(S(=O)(=O)Nc2ccc(O)c3ccccc23)c1 | -9.2 | -9.4 | 95.2* | 7.2 | 62.3* | -0.2 | 0.228* | CCHF vOTU inh-2=-8.0
Cc1ccccc1-c1nc(CN(C)C(C)c2ccon2)c(C)o1 (stereo unspecified) | 11.0 | -4.4 | 38.6* | -0.3 | 14.2 | nt | 12.8*
COc1ccc(OC)c(NC(=O)Nc2ccc(O)c3ccccc23)c1 | -1.9 | 1.7 | 77.8* | 3.9 | 72.7* | -0.1 | 1.24* | CCHF vOTU inh-2=-15.4
COCC#Cc1ccc2c(c1)O[C@@H](CN(C)C(=O)Nc1ccc(OC)cc1)[C@@H](C)CN([C@H](C)CO)S2(=O)=O | nt | nt | nt | nt | nt | 4.4 | nt
O=C(C[C@H]1CC[C@@H]2[C@H](COC[C@@H](O)CN2C(=O)c2ccncc2)O1)NC1Cc2ccccc2C1 | nt | nt | nt | nt | nt | -0.6 | nt
O=S(=O)(Nc1c(O)ccc2ccccc12)c1ccc(F)cc1 | 2.8 | 0.4 | 95.4* | 1.8 | 2.0 | nt | 3.04*
C[C@H]1CN([C@@H](C)CO)S(=O)(=O)c2ccc(C3=CCCC3)cc2O[C@@H]1CN(C)Cc1ccccc1F | nt | nt | nt | nt | nt | -3.8 | nt
C/C=C/c1cnc2c(c1)C(=O)N([C@@H](C)CO)C[C@H](C)[C@@H](CN(C)C(=O)Cc1ccccn1)O2 | nt | nt | nt | nt | nt | 2.8 | nt
NC1=C(Br)C(=O)c2ccccc2C1=O | -0.2 | 5.1 | 89.6* | 90.4 | 90.6* | -0.4 | 5.38* | CCHF vOTU inh-2=98.6*
Cc1ccc(-c2ccc([C@@H]3[C@@H](CO)N4CCCCN(S(=O)(=O)c5cccc(C)c5)C[C@H]34)cc2)cc1 | nt | nt | nt | nt | nt | -6.2 | nt
CN(C)C(=O)C[C@H]1C=C[C@H](NC(=O)Nc2cccc(F)c2)[C@H](CO)O1 | nt | nt | nt | nt | nt | 1.6 | nt
CC(C)NC(=O)N(C)C[C@H]1Oc2ncc(C#CCC3CCCC3)cc2C(=O)N([C@H](C)CO)C[C@@H]1C | nt | nt | nt | nt | nt | -0.3 | nt
CC(C)C(=O)Nc1nc(-c2ccc(S(=O)(=O)N3CCOCC3)cc2)cs1 | -0.4 | -3.0 | -0.4 | 2.6 | -4.0 | 0.9 | nt
COc1ccccc1-c1cc(C(F)(F)F)nc(S(=O)(=O)CCCC(=O)N2CCCCC2C)n1 (stereo unspecified) | 11.1 | -5.5 | 56.2* | 51.6 | 6.9 | 5.2 | 7.21*
COc1ccc2noc3c2c1C(=O)c1ccccc1-3 | -17.8 | 14.5 | 59.9* | 63.6 | 63.5* | -21.3 | 10.1* | CCHF vOTU inh-2=103.8*
NC(=O)c1cc(C(=O)c2ccc(Cl)cc2Cl)c[nH]1 | 0.5 | 4.9 | 1.3 | -3.2 | 3.5 | nt | nt
C[C@H](CO)N1C[C@H](C)[C@@H](CN(C)CC2CC2)Oc2c(NC(=O)Nc3ccc(F)cc3)cccc2C1=O | nt | nt | nt | nt | nt | 0.9 | nt
O=C1C2=C(c3ccccc31)[N+](=O)C1CCCCC1N2[O-] (stereo unspecified) | -0.7 | -8.8 | 81.9* | 4.8 | 56.7* | -1.3 | 7.95* | CCHF vOTU inh-2=28.9
Cc1cc(C)cc(Oc2coc3cc(OC(=O)c4cccs4)ccc3c2=O)c1 | 0.6 | 4.8 | 33.6* | 7.0 | -2.2 | -3.2 | >38
Cc1ccccc1Cc1c(C)nc2nc(SCC(=O)NCc3ccco3)nn2c1C | 6.1 | -12.4 | 3.4 | 6.4 | -2.6 | 27.5 | nt
COc1ccc(N2C(=O)C(Cl)=C(N3CCN(Cc4ccccc4)CC3)C2=O)cc1 | 12.3 | 2.2 | 69.0* | nt | nt | -0.9 | 7.11*
CCO/C=C1/C(=O)N(Cc2ccccc2)C(=O)c2ccccc21 | 4.3 | 8.2 | 36.3* | 1.7 | 95.1* | nt | >12 | CCHF vOTU inh-2=108.1*
